# The list is not random: actives were taken first. Their share in the collection is about 31%.
# CYP2C9 activ – activators of human CYP2C9. P11712. recombinant CYP2C9, luciferin-H conversion, luminescence; active compounds read high; factor 1 = untreated enzyme, 0 = blocked. activation factor at 5 µM. actives 1.4% (n = 96,000);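 active means activation factor of 2 or more for CYP2C9 at a 5 µM dose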;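 further: 0 = sulfaphenazole-blocked wells and 1 = vehicle-only wells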
# PLAP act – activators of human placental alkaline phosphatase. purified PLAP enzyme, luminescent substrate read-out; active compounds read high. activation fold at 20 µM. P05187. AID 696. actives 1.2% (n = 96,000); in the data active means activation fold above about 2
# Target sequence (P05187 whole entry, looked up): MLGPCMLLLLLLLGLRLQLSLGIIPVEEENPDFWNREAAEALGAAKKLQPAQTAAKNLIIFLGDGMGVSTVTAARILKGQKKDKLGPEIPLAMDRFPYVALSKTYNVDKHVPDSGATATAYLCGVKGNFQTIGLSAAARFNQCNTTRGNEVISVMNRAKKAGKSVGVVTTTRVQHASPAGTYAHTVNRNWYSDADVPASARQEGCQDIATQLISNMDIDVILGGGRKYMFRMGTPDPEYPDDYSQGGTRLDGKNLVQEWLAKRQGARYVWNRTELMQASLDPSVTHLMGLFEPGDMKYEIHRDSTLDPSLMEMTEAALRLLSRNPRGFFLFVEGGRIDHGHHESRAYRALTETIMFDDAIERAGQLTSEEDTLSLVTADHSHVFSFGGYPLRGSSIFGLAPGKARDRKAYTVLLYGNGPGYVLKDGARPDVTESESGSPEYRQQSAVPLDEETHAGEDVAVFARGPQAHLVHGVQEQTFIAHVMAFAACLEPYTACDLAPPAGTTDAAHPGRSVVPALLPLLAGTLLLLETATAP
# CYP2C19 inhib – human CYP2C19 inhibition; inhibition, % at 5 µM; actives 21% (n = 96,000); CYP2C19 Supersomes, luciferin-H EGE luminescence, 30 min; AID 778;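 active means CYP2C19 inhibition above a set limit at 5 µM in the primary screen, cut at about 50% in these data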;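 further: plate controls were negative control wells for no effect and 2.5 mM tranylcypromine positive control for full effect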
# CYP2C9 inh – blocks human cytochrome P450 2C9; P11712; CYP2C9 Supersomes, luciferin-H conversion, luminescence; inhibition, % at 5 µM; actives 20% (n = 96,000); AID 777;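 active means blocking of liver enzyme CYP2C9 beyond about 50% at 5 µM, limit read from the data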
# CYP2C19 activ – cytochrome P450 2C19 (human) activation. 96,000 tested, under 10 active. P33261. activation factor at 5 µM. AID 1025. recombinant CYP2C19, luciferin-H EGE luminescence; active compounds read high; 0 = fully inhibited enzyme, 1 = untreated enzyme;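 active means activation factor of at least 2 at 5 µM in the primary screen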;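 further: 0 = wells with 2.5 mM tranylcypromine and 1 = vehicle-only wells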
# Numbers without * were called inactive.
SMILES,CYP2C9 activ,PLAP act,CYP2C19 inhib,CYP2C9 inh,CYP2C19 activ
O=[N+]([O-])c1ccc(N2CCOCC2)cc1NCc1ccccc1,0.7,1,41.4,33.3,0.6
Cc1cc(C)nc(Sc2c(F)c(F)c(C(F)(F)F)c(F)c2F)n1,1,0.9,-2.5,-4.5,1
Cc1ccc(C)c(NC(=O)CSc2nnc(CCNC(=O)OC(C)(C)C)o2)c1,0.7,1.5,79.9*,34.0,0.2
CCOC(=O)C1=C(C)Nc2ncnn2C1/C=C/c1ccccc1 (stereo unspecified),0.4,1,57.0*,62.9*,0.4
Cc1nn2c(N)csc2nc1=O,1.2,1,-14.6,-15.7,1.1
O=C(CN(Cc1cccs1)C(=O)CCC(=O)Nc1nccs1)NCc1ccccc1,0.4,0.9,78.0*,63.8*,0.2
N#Cc1c(-c2ccco2)cc(-c2ccc(F)cc2)nc1N,0.7,0.9,9.0,28.9,0.9
CS(=O)(=O)N(CC(=O)Nc1ccc2c(c1)OCO2)c1ccc(Cl)cc1,0.1,1,88.4*,89.9*,0.1
O=C(CSc1nc(C2CC2)nc2ccccc12)NCc1ccc2c(c1)OCO2,0.1,1,46.8,88.2*,0.5
O=C(Nc1ccc(Cl)c(Cl)c1)N1CC=CCC1,0.8,0.9,32.2,22.5,0.7
O=C(O)C1C2C=CC(C2)C1C(=O)NC1CCS(=O)(=O)C1 (stereo unspecified),1,0.9,8.4,3.0,0.9
c1ccc(C2C3=C(Nc4ncnn42)c2ccccc2CCC3)cc1 (stereo unspecified),0.7,0.8,51.6*,30.2,0.5
CCOC(=O)N1CCC(N2C(=O)c3ccccc3C2Nc2ccc3c(C)cc(=O)oc3c2)CC1 (stereo unspecified),0.2,1.6,41.2,81.1*,0.6
CCc1nnc(NC(=O)CSc2nnc(CNc3ccc(F)cc3)n2C2CCCCC2)s1,0.3,1.7,56.8*,67.7*,0.4
Cc1snc(S(=O)(=O)/C(C#N)=N/Nc2ccc(C(F)(F)F)cc2)c1C#N,0.1,1.4,17.1,94.5*,0.8
c1ccc(CCn2c(C3CC3)nc3ccccc32)cc1,0.3,1.1,97.9*,66.5*,0
Cc1cc(NC(=O)c2noc3c2CCCC3)no1,1.1,1,-10.2,-11.8,1.1
COC(=O)CN(c1nc(C)c(Br)c(OC)n1)S(=O)(=O)c1ccc(C)cc1,0.1,1.1,89.8*,88.9*,0.1
CCCN(CCC)CCNC(=O)C1CC(=O)N(c2ccc(OC)cc2)C1c1ccc(OC)cc1 (stereo unspecified),1,1.6,-5.4,-0.4,1.1
O=C(CSc1nc2c(c(=O)[nH]1)CCC2)Nc1cccc(Cl)c1,0.5,1,20.0,46.4,0.8
COc1ccccc1N(CC(=O)Nc1ccccc1C(=O)NC(C)C)S(C)(=O)=O,0.6,1.1,-0.7,40.8,1
CC1CCCCC12NC(=O)N(CC(=O)NC(=O)NCc1ccco1)C2=O (stereo unspecified),0.9,1.4,-15.3,11.1,1.2
Cn1c(SCc2ccccc2Cl)nc(C(F)(F)F)cc1=O,0.9,0.9,-2.8,13.7,1
Cc1cc2ccccc2c(=O)n1CC(=O)NCC(=O)N1CCN(c2ccccc2)CC1,2.4*,1,-17.5,-140.4,1.2
CCn1cc(/C=N\NC(=O)c2ccc3c(c2)c(C)c(C)n3Cc2ccccc2)c(C)n1,0.9,10.5,73.1*,8.7,0.3
SMILES,CYP2C9 activ,PLAP act,CYP2C19 inhib,CYP2C9 inh,CYP2C19 activ
COc1ccc(Cl)cc1C(=O)CSc1nnnn1C1CCCCC1,1,1.3,69.1*,-4.4,0.3
COc1ccnc(Oc2ccc(F)cc2)c1C(=O)N/C=N/OCc1c(Cl)cccc1Cl,0.3,1.5,52.5*,74.6*,0.5
CN1CCC(N2CCCC(C(=O)O)C2)CC1 (stereo unspecified),0.9,0.9,6.6,6.8,0.9
Cn1c(=O)c2c(=O)cc(NNC(=O)C(C)(C)C)[nH]c2n(C)c1=O,0.6,1.1,0.9,37.2,1
COc1ccc(CC(C)N2CCN(c3ccccc3OC)CC2)cc1OC (stereo unspecified),1.3,1.5,8.9,-26.3,0.9
Cc1cc(C)c(S(=O)(=O)c2ccccc2)c(OC(=O)c2c(Cl)cccc2Cl)n1,0.6,1.1,35.3,36.6,0.6
COc1ccccc1OCCCOc1ccc([N+](=O)[O-])cc1Cl,0.7,1,43.8,27.5,0.6
O=C(NCc1ccco1)c1cc(C(=O)C2CC2)c[nH]1,0.9,0.9,15.0,14.3,0.8
N/C(CC(=O)Nc1cccc(C(F)(F)F)c1)=N/O,1,1,10.7,0.5,0.9
CC1CC(C)CN(Cc2nc3c(c(=O)n(C)c(=O)n3C)n2CCN2CCOCC2)C1 (stereo unspecified),0.8,1.5,7.1,18.7,0.9
O=C(Cn1nc(-c2ccccc2)c2ccccc2c1=O)Nc1ccccn1,0.6,1.2,14.5,35.8,0.9
COCC(C)NC(C(=O)Nc1ccc(C)c(Cl)c1)c1ccccc1 (stereo unspecified),0.1,1.7,85.9*,85.7*,0.1
Cc1ccc(-n2c(SCc3ccc(C#N)cc3)nnc2-c2ccccn2)cc1,0.5,1.6,50.5*,50.8*,0.5
Cc1onc(-c2ccccc2Cl)c1C(=O)Nc1ccc(-n2nncc2-c2ccco2)cc1,0.1,1,99.4*,92.8*,0
COc1ccc(-n2c(Cn3c(=O)sc4ccccc43)nnc2SCC(=O)N2CCOCC2)cc1,0.8,1.5,-3.2,24.4,1
O=C(CCCCCn1c(=O)[nH]c2ccsc2c1=O)N1CCN(C2CCCCC2)CC1,0.3,1.6,55.7*,72.5*,0.4
CC(C)CSc1nc(N2CCOCC2)c2c(c1C#N)CC(C)(C)SC2,0.1,1.2,26.1,87.2*,0.7
COc1ccc(N(C)S(=O)(=O)c2cccc(C(=O)NCC3CCCO3)c2)cc1 (stereo unspecified),0.4,1.7,41.0,63.2*,0.6
CCC(=O)N1CCCc2cc(S(=O)(=O)N3CCN(c4ccccc4F)CC3)ccc21,0,1.8,95.5*,99.9*,0
CCOc1c2ccc(C(=O)NCc3ccc4c(c3)OCO4)cc2nn1CC,0.8,1,20.5,24.3,0.8
CC1CC1C(=O)OCc1cc(=O)n2cc(Br)ccc2n1 (stereo unspecified),0.6,1,63.2*,35.5,0.4
Cc1cc(S(=O)(=O)N(Cc2ccc(C(C)C)cc2)CC2CCCO2)ccc1-n1cnnn1 (stereo unspecified),0.5,1.6,43.5,52.6*,0.6
Cc1ccc(N(C(C)C(=O)Nc2ccc3c(c2)OCO3)S(C)(=O)=O)cc1 (stereo unspecified),0.6,1.1,66.8*,43.0,0.3
O=C1CN(C(=O)COc2ncnc3ccccc23)c2ccccc2N1,0.8,1.4,7.4,17.1,0.9
CCN1C(=O)/C(=C/N(C(C)=O)c2ccccc2)N(c2ccccc2)C1=S,0,1.5,62.8*,95.4*,0.4
O=C(Nc1ccc(-c2noc(CCc3ccccc3)n2)cc1)c1ccco1,0.3,1.1,40.6,70.6*,0.6
C=CCn1c(Cc2cccs2)nnc1SC/C=C/c1ccccc1,0.4,1.1,70.1*,57.7*,0.3
CCn1c(COc2ccc(C)cc2)nnc1SCC(=O)Nc1ccc(S(N)(=O)=O)cc1,0.8,0.9,6.6,21.8,0.9
